# Reference: PubChem BioAssay AID1159580 (chemical genetic matrix, 2015)
# Screen size: about 5,500 compounds; about 2,000 (36%) were called active. Roughly 18% stayed inconclusive and do not appear here. The list shows a part of the results. Unmarked numbers belong to inactive results. Cut-off read from the data, not from the text of the source: active = normalized growth mostly below about 0.91 (no sharp cut-off); inconclusive = no clear call, values can overlap the other calls; inactive = mostly above about 0.92.
# Assay: chemical genetic growth profiling, strain panel (AID 1159580);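 note: tested at 20 µM; growth read once vehicle control cultures reached saturation at 30 °C; 1 = growth at the plate median or of vehicle wells; lower values mean less growth of the strain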
# Details: growth OD
# [1] = S. cerevisiae deletion strains, locus YAL013W, strain DEP1, active compounds read low
# [2] = S. cerevisiae deletion strains, locus YBR229C, strain ROT2, active compounds read low
# [3] = S. cerevisiae deletion strains, locus YDL101C, strain DUN1, active compounds read low
# [4] = S. cerevisiae deletion strains, locus YDR150W, strain NUM1, active compounds read low
# [5] = S. cerevisiae deletion strains, locus YEL061C, strain CIN8, active compounds read low
# [6] = S. cerevisiae deletion strains, locus YGR078C, strain PAC10, active compounds read low
# [7] = S. cerevisiae deletion strains, locus YHR030C, strain SLT2, active compounds read low
# [8] = S. cerevisiae deletion strains, locus YHR087W, strain rtc3, active compounds read low
# [9] = S. cerevisiae deletion strains, locus YJR043C, strain POL32, active compounds read low
# [10] = S. cerevisiae deletion strains, locus YJR075W, strain HOC1, active compounds read low
# [11] = S. cerevisiae deletion strains, locus YLR039C, strain RIC1, active compounds read low
# [12] = S. cerevisiae deletion strains, locus YLR058C, strain SHM2 (second series), active compounds read low
# [13] = S. cerevisiae deletion strains, locus YLR085C, strain ARP6, active compounds read low
# [14] = S. cerevisiae deletion strains, locus YLR262C, strain YPT6, active compounds read low
# [15] = S. cerevisiae deletion strains, locus YML094W, strain GIM5, active compounds read low
# [16] = S. cerevisiae deletion strains, locus YMR219W, strain ESC1, active compounds read low
# [17] = S. cerevisiae deletion strains, locus YMR263W, strain SAP30, active compounds read low
# [18] = S. cerevisiae deletion strains, locus YNL153C, strain GIM3, active compounds read low
# [19] = S. cerevisiae deletion strains, locus YNL298W, strain CLA4 (second series), active compounds read low
# [20] = S. cerevisiae deletion strains, locus YNL322C, strain KRE1, active compounds read low
# [21] = S. cerevisiae deletion strains, locus YNR030W, strain Alg12, active compounds read low
# [22] = S. cerevisiae deletion strains, locus YOL006C, strain TOP1, active compounds read low
# [23] = S. cerevisiae deletion strains, locus YPL055C, strain LGE1, active compounds read low
# [24] = S. cerevisiae deletion strains, locus YPL241C, strain CIN2, active compounds read low
# [25] = S. cerevisiae deletion strains, locus YPR135W, strain CTF4, active compounds read low
# [26] = S. cerevisiae deletion strains, locus YKL190W, strain CNB1, active compounds read low
# [27] = S. cerevisiae deletion strains, locus YMR307W, strain GAS1, active compounds read low
structure (smiles),measurement,setting,value
Cc1ccc(NC(=S)NNC(C)(C)C)cc1,normalized growth,[1],0.991
same,normalized growth,[2],0.963
same,normalized growth,"S. cerevisiae deletion strains, locus YCL061C, strain MRC1, active compounds read low",0.972
same,normalized growth,[3],0.971
same,normalized growth,[4],0.898
same,normalized growth,[5],0.838 (active)
same,normalized growth,[6],0.997
same,normalized growth,[7],0.721
same,normalized growth,[8],1.01
same,normalized growth,[9],0.99
same,normalized growth,[10],1.06
same,normalized growth,[11],0.654 (active)
same,normalized growth,[12],1
same,normalized growth,[13],0.488 (active)
same,normalized growth,[14],0.795 (active)
same,normalized growth,[15],0.827 (active)
same,normalized growth,[16],1.01
same,normalized growth,[17],1.03
same,normalized growth,"S. cerevisiae deletion strains, locus YNL128W, strain TEP1, active compounds read low",0.94
same,normalized growth,[18],0.955
same,normalized growth,[19],0.675 (active)
same,normalized growth,[20],1.02
same,normalized growth,[21],0.787 (active)
same,normalized growth,[22],0.193 (active)
same,normalized growth,[23],0.894
same,normalized growth,[24],0.913
same,normalized growth,[25],0.646 (active)
COC(=O)c1sccc1OC(=O)c1c(F)cccc1F,normalized growth,[1],0.963
same,normalized growth,[2],0.974
same,normalized growth,[3],0.908
same,normalized growth,[4],0.939
same,normalized growth,[5],1.01
same,normalized growth,[6],0.955
same,normalized growth,[7],0.726
same,normalized growth,[8],1.02
same,normalized growth,[9],0.981
same,normalized growth,[10],0.97
same,normalized growth,[26],0.989
same,normalized growth,[11],0.841
same,normalized growth,[12],0.961
same,normalized growth,[13],0.891
same,normalized growth,[14],0.914
same,normalized growth,[15],0.981
same,normalized growth,[16],0.955
same,normalized growth,[17],0.974
same,normalized growth,[27],0.975
same,normalized growth,[18],0.99
same,normalized growth,[19],0.912
same,normalized growth,[20],0.96
same,normalized growth,[21],0.979
same,normalized growth,[22],0.884
same,normalized growth,[23],0.97
same,normalized growth,[24],0.926
same,normalized growth,[25],0.768
O=C(Oc1ccc(C(F)(F)F)cc1[N+](=O)[O-])c1c(F)cccc1F,normalized growth,[1],0.185 (active)
same,normalized growth,[2],0.178 (active)
same,normalized growth,[3],0.316 (active)
same,normalized growth,[4],0.25 (active)
same,normalized growth,[5],0.235 (active)
same,normalized growth,[6],0.172 (active)
same,normalized growth,"S. cerevisiae deletion strains, locus YGR229C, strain SMI1, active compounds read low",0.927 (active)
same,normalized growth,[7],0.16 (active)
same,normalized growth,[8],0.133 (active)
same,normalized growth,"S. cerevisiae deletion strains, locus YJL187C, strain SWE1, active compounds read low",0.141 (active)
same,normalized growth,[9],0.424 (active)
same,normalized growth,[10],0.101 (active)
same,normalized growth,[26],0.218 (active)
same,normalized growth,[11],0.286 (active)
same,normalized growth,[12],0.15 (active)
same,normalized growth,[13],0.122 (active)
same,normalized growth,[14],0.316 (active)
same,normalized growth,[15],0.4 (active)
same,normalized growth,[16],0.14 (active)
same,normalized growth,[17],0.169 (active)
same,normalized growth,[27],0.213 (active)
same,normalized growth,[18],0.227 (active)
same,normalized growth,[19],0.23 (active)
same,normalized growth,[20],0.577 (active)
same,normalized growth,[21],0.559 (active)
same,normalized growth,[23],0.171 (active)
same,normalized growth,[24],0.685 (active)
same,normalized growth,[25],0.269 (active)
same,normalized growth,"S. cerevisiae strains, strain wild type, active compounds read low",0.515 (active)
